# Test results published in PubChem BioAssay (NCATS).
# Records with an inconclusive call do not appear. Where a call stands in place of a potency, no number is given. Values without a mark were called inactive. Activity calls are given as the source filed them. Calls follow the shape of the dose curve; as a rule, active = well fitted inhibition curve with a large enough effect; inconclusive = small, poorly fitted or top-dose-only effect; inactive = flat fitted curve, though single readings scatter.
# Key:
# W2 = assay: qHTS profiling for inhibitors of Plasmodium falciparum proliferation (AID 504749); conditions: P. falciparum in erythrocytes, SYBR Green DNA, 72 h; series mostly up to 28.7 µM
# In short: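 Quantitative HTS: compounds pinned into medium, infected erythrocytes added (0.3% parasitemia, 2.5% hematocrit), 72 h culture at 37 C under 5% CO2. Saponin/Triton lysis with SYBR Green I, overnight RT, then fluorescence read.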
# CRL-7250 = normal cell line; assay: Cytotoxic Profiling of Annotated Libraries Using Quantitative High-Throughput Screening (AID 1296008); conditions: Five cell lines viability, CellTiter-Glo ATP luminescence, 48-72 h; max response: hits give low values
# In short: (§1)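 Compounds were pin-transferred onto cells and incubated 48 or 72 hr at 37 degree Celsius, 95% humidity. CellTiter-Glo was added, plates sat 10 min at room temperature, then ATP-coupled luminescence was imaged as the viability read-out.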
# HEK293 = assay: as above; conditions: Five cell lines viability, CellTiter-Glo ATP luminescence, 48-72 h; max response: hits give low values
# In short: as §1
# KB-3-1 = assay: as above; conditions: Five cell lines viability, CellTiter-Glo ATP luminescence, 48-72 h; max response: hits give low values
# In short: as §1
# NIH3T3 = assay: as above; conditions: Five cell lines viability, CellTiter-Glo ATP luminescence, 48-72 h; max response: hits give low values
# In short: as §1
# MCC-13 = assay: qHTS assay to identify novel small-molecules to repurpose for Merkel cell carcinoma treatment (AID 1296009); conditions: MCC and control cell lines, CellTiter-Glo viability, 72 h; series mostly up to 46 µM
# In short: (§2)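 Viability readout: ATP luminescence (CellTiter-Glo) after 72 hr drug exposure at 37 degree celsius. Dose-response format was 8 points for NPC and 11 points for MIPE; data normalized to in-plate controls.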
# MCC-26 = assay: as above; conditions: MCC and control cell lines, CellTiter-Glo viability, 72 h; series mostly up to 46 µM
# In short: as §2
# HaCat [1] = assay: Cytotoxic Profiling of Annotated Libraries Using Quantitative High-Throughput Screening (AID 1296008); conditions: Five cell lines viability, CellTiter-Glo ATP luminescence, 48-72 h; max response: hits give low values
# In short: as §1
# HACAT [2] = assay: qHTS assay to identify novel small-molecules to repurpose for Merkel cell carcinoma treatment (AID 1296009); conditions: MCC and control cell lines, CellTiter-Glo viability, 72 h; at 44.8 µM (top of the series) unless noted
# In short: as §2
# Also: nearly all actives have a fitted effect of over 60% in size.
# Potency is read from the fitted curve at half-maximal effect.
smiles,measurement,setting,value
CCCCC(CC)COC(=O)/C=C/c1ccc(OC)cc1 (centres undefined),Potency,W2,inactive
same,max response,CRL-7250,-9.77%
same,max response,HEK293,-2.18%
same,max response,KB-3-1,15%
same,max response,NIH3T3,-7.17%
same,Potency,MCC-13,inactive
CC(C)(C)NC[C@H](O)COc1nsnc1N1CCOCC1,Potency,W2,1.51 µM (active)
same,max response,CRL-7250,-0.569%
same,max response,HEK293,1.26%
same,max response,KB-3-1,0.822%
same,max response,NIH3T3,-2.25%
same,Potency,MCC-13,inactive
same,Potency,MCC-26,inactive
O=C(Nc1ccc([N+](=O)[O-])cc1)Nc1ccc([N+](=O)[O-])cc1,Potency,W2,2.39 µM (active)
same,max response,CRL-7250,-8.01%
same,Potency,HEK293,8.41 µM (active)
same,outcome,HaCat [1],inactive
same,outcome,HACAT [2],inactive
same,Potency,MCC-13,inactive
same,Potency,MCC-26,inactive
C[C@H]1[C@H]2CC[C@H]3[C@@H]4CC=C5C[C@@H](N(C)C)CC[C@]5(C)[C@H]4CC[C@]23CN1C,max response,CRL-7250,-17.6%
same,outcome,HaCat [1],inactive
same,max response,KB-3-1,3.38%
same,max response,NIH3T3,0.439%
same,outcome,HACAT [2],inactive
same,Potency,MCC-13,inactive
same,Potency,MCC-26,inactive
CC(C)NCC(O)c1ccc2ccccc2c1 (centres undefined),Potency,W2,1.9 µM (active)
same,max response,CRL-7250,3.16%
same,outcome,HaCat [1],inactive
same,max response,KB-3-1,-2.59%
same,outcome,NIH3T3,inactive
same,outcome,HACAT [2],inactive
same,Potency,MCC-13,inactive
same,Potency,MCC-26,inactive
Cc1cc(CC(=O)O)c(C)n1-c1ccc(Cl)cc1,Potency,W2,8.49 µM (active)
same,outcome,CRL-7250,inactive
same,outcome,HaCat [1],inactive
same,max response,KB-3-1,-2.45%
same,outcome,NIH3T3,inactive
same,outcome,HACAT [2],inactive
same,Potency,MCC-13,inactive
same,Potency,MCC-26,inactive
N/C(=N\N=C\c1ccc(Cl)cc1)N/N=C/c1ccc(Cl)cc1,outcome,CRL-7250,inactive
same,outcome,HaCat [1],inactive
same,max response,KB-3-1,13.1%
same,max response,NIH3T3,-19%
same,outcome,HACAT [2],inactive
same,Potency,MCC-13,inactive
same,Potency,MCC-26,inactive
CN1CCN(c2c(F)cc3c(=O)c(C(=O)O)cn4c3c2SCC4)CC1,max response,CRL-7250,-2.29%
same,outcome,HaCat [1],inactive
same,max response,KB-3-1,-15.8%
same,max response,NIH3T3,-3.6%
same,outcome,HACAT [2],inactive
same,Potency,MCC-13,inactive
same,Potency,MCC-26,inactive
C[N+]1(C)CCC(=C(c2ccccc2)c2ccccc2)CC1,Potency,W2,inactive
same,max response,CRL-7250,-1%
same,outcome,HaCat [1],inactive
same,max response,KB-3-1,3.66%
same,max response,NIH3T3,-1.38%
same,outcome,HACAT [2],inactive
same,Potency,MCC-13,inactive
same,Potency,MCC-26,inactive
O=C(CCN1CCN2CCCC2C1)N1c2ccccc2Sc2ccc(Cl)cc21 (centres undefined),Potency,W2,3.01 µM (active)
same,max response,CRL-7250,-7.08%
same,outcome,HaCat [1],inactive
same,max response,KB-3-1,7.31%
same,max response,NIH3T3,3.25%
same,outcome,HACAT [2],inactive [at 17.4 µM]
same,Potency,MCC-13,inactive
CCN(CC)CCOC(=O)C(Cc1cccc2ccccc12)CC1CCCO1 (centres undefined),max response,CRL-7250,-0.146%
same,outcome,HaCat [1],inactive
same,max response,KB-3-1,13.9%
same,max response,NIH3T3,3.27%
same,outcome,HACAT [2],inactive
same,Potency,MCC-13,inactive
same,Potency,MCC-26,inactive
O=C(NC1CCN(CCc2c[nH]c3ccccc23)CC1)c1ccccc1,max response,CRL-7250,-5.92%
same,outcome,HaCat [1],inactive
same,max response,KB-3-1,-0.418%
same,max response,NIH3T3,-2.1%
same,outcome,HACAT [2],inactive
same,Potency,MCC-13,inactive
same,Potency,MCC-26,inactive
CO[C@H]1C=CO[C@@]2(C)Oc3c(C)c(O)c4c(O)c(c(/C=N/N5CCN(C)CC5)c(O)c4c3C2=O)NC(=O)/C(C)=C\C=C[C@H](C)[C@H](O)[C@@H](C)[C@@H](O)[C@@H](C)[C@H](OC(C)=O)[C@@H]1C,max response,CRL-7250,1.9%
same,max response,HaCat [1],-21.6%
same,max response,KB-3-1,-19.7%
same,max response,NIH3T3,-0.808%
same,Potency,MCC-13,inactive
CCCCCCCC/C=C\CCCCCCCCN,Potency,W2,inactive
same,outcome,CRL-7250,inactive
same,max response,HEK293,-3.13%
same,max response,NIH3T3,-3%
same,Potency,MCC-13,inactive
C[C@@]12C(=O)OC(=O)[C@]1(C)C1CCC2O1,Potency,CRL-7250,2.99 µM (active)
same,Potency,HEK293,7.5 µM (active)
same,Potency,NIH3T3,9.44 µM (active)
same,Potency,MCC-13,3.76 µM (active)
same,Potency,MCC-26,4.22 µM (active)
Cc1ccc2c(Br)cc(Br)c(O)c2n1,Potency,CRL-7250,21.1 µM (active)
same,Potency,HEK293,8.41 µM (active)
same,Potency,MCC-13,16.8 µM (active)
COc1cc(NS(=O)(=O)c2ccc(N)cc2)ncn1,Potency,W2,inactive
same,outcome,CRL-7250,inactive
same,max response,HEK293,-0.739%
same,max response,NIH3T3,-12.1%
same,Potency,MCC-13,inactive
same,Potency,MCC-26,inactive
CCCCCCCCCCC[C@@H](C[C@@H]1OC(=O)[C@H]1CCCCCC)OC(=O)[C@H](CC(C)C)NC=O,outcome,CRL-7250,inactive
same,outcome,HaCat [1],inactive
same,max response,KB-3-1,-9.82%
same,max response,NIH3T3,1.98%
same,outcome,HACAT [2],inactive
same,Potency,MCC-13,inactive
same,Potency,MCC-26,inactive
NC1CCN(c2nc3c(cc2F)c(=O)c(C(=O)O)cn3-c2ccc(F)cc2F)C1 (centres undefined),Potency,W2,5.36 µM (active)
same,outcome,CRL-7250,inactive
same,outcome,HaCat [1],inactive
same,max response,KB-3-1,1.57%
same,outcome,NIH3T3,inactive
same,outcome,HACAT [2],inactive
same,Potency,MCC-13,inactive
same,Potency,MCC-26,inactive
CCCCOC(=O)CC(CC(=O)OCCCC)(OC(C)=O)C(=O)OCCCC,max response,CRL-7250,-18.3%
same,outcome,HaCat [1],inactive
same,max response,KB-3-1,0.604%
same,max response,NIH3T3,-2.35%
same,outcome,HACAT [2],inactive
same,Potency,MCC-13,inactive
same,Potency,MCC-26,inactive
C#C[C@]1(O)CC[C@H]2[C@@H]3[C@H](C)CC4=C(CCC(=O)C4)[C@H]3CC[C@@]21C,max response,CRL-7250,-3.96%
same,outcome,HaCat [1],inactive
same,max response,KB-3-1,-4.12%
same,max response,NIH3T3,-7.98%
same,outcome,HACAT [2],inactive
same,Potency,MCC-13,inactive
same,Potency,MCC-26,inactive
COc1ccc(S(=O)(=O)N2c3ccc(Cl)cc3[C@@](O)(c3ccccc3Cl)[C@H]2C(=O)N2CCC[C@@H]2C(N)=O)cc1OC,max response,CRL-7250,-16.1%
same,max response,HaCat [1],-3.91%
same,max response,KB-3-1,-5.62%
same,max response,NIH3T3,1.04%
same,Potency,MCC-13,inactive
